From PubChem BioAssay AID493170 (National Center for Advancing Translational Sciences (NCATS), 2011)
Results filed as inconclusive are left out. A number with no mark means an inactive call. The source made the active and inactive calls. Calls follow the shape of the dose curve; as a rule, active = well fitted inhibition curve with a large enough effect; inconclusive = small, poorly fitted or top-dose-only effect, or effect the other way; inactive = flat fitted curve, though single readings scatter.

Molecular target: Ubiquitin carboxyl-terminal hydrolase 2 (Homo sapiens) (UniProt O75604)
Test: Ub-rhodamine 110 based assay for inhibitors Ubiquitin-specific Protease USP2a; also: nearly all actives have a fitted effect of over 50% in size
Settings: USP2a Ub-rhodamine110 cleavage, fluorescence; series mostly up to 38.3 µM; activity change, negative = inhibition: at the top concentration
Procedure, shortened: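 Kinetic fluorescence (485/531 nm) read each minute over 7 min after adding Ub-Rhod110 (150 nM final) to USP2a (5 nM final). The enzyme had 30 min RT exposure to compounds beforehand in Tris pH 8.0 buffer with CaCl2, CHAPS and beta-ME.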
% is scaled to controls: 0 for no effect and ±100 for the full control effect; potency is read from the fitted curve at half-maximal effect.

Chain of Ubiquitin carboxyl-terminal hydrolase 2 (Homo sapiens) (O75604 whole entry, looked up): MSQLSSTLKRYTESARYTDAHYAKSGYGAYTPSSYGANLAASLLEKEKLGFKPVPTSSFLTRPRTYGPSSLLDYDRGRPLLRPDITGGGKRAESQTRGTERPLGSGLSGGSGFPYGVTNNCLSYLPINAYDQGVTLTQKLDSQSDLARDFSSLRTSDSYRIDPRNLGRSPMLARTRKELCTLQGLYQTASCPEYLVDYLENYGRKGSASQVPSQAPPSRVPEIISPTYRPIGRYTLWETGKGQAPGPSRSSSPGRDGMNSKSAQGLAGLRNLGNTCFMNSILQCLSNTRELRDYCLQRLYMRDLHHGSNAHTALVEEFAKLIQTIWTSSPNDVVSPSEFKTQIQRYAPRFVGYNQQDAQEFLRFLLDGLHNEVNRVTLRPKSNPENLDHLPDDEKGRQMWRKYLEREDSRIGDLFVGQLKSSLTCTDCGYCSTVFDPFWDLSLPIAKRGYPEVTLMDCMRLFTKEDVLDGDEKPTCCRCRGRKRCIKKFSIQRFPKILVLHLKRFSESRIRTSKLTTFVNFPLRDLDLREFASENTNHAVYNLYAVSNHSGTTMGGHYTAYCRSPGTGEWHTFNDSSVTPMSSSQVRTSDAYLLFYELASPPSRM

Compound	activity change, negative = inhibition	Potency
Cc1cc(NC(=O)COC(=O)CCCOc2ccc(Cl)cc2C)no1	-2.52%	–
Cc1noc(NS(=O)(=O)c2ccc(N/C=C\C(=O)c3cccc4ccccc34)cc2)c1C	–	10 µM (active)
O=S(=O)(Nc1ccc(O)c(Sc2nc3ccccc3s2)c1)c1cccc2ccccc12	–	10 µM (active)
O=C(Cc1cc(=O)[nH]c(=O)[nH]1)NCC1CCCO1 (stereo unspecified)	-10.7%	–
C=CC[C@@H](CC(=O)N(CCO)Cc1ccccc1)C(=O)NCCOC(=O)[C@H](CC=C)CC(=O)OC(C)(C)C	2.02%	–
CCSc1nc(N2CCCCC2)c2c(c1C#N)CCCC2	-8.51%	–
C/C(=N/NC(=O)c1cc2ccccc2cc1O)C1C(=O)c2ccccc2C1=O	–	1.78 µM (active)
O=C(N/N=C/c1cc(Cl)c(O)c(Cl)c1)c1cc2c(ccc3ccccc32)o1	–	11.2 µM (active)
Cc1ccc(C2=N/C(=C\c3c(C)nn(-c4ccccc4)c3N3CCCC3)C(=O)O2)cc1	20.2%	–
O=C(NCC(c1cccnc1)N1CCN(c2ccc(F)cc2)CC1)OCc1ccccc1 (stereo unspecified)	-5.52%	–
NS(=O)(=O)c1ccc(NC(=O)CN2CCCCC2)cc1	0.599%	–
CCCOc1ccc(N2C(=O)CC(NCCc3ccc(S(N)(=O)=O)cc3)C2=O)cc1 (stereo unspecified)	-20.6%	–
O=C(COc1ccccc1)N1CCN(C(=O)Cc2ccccc2)CC1	1.44%	–
CN(C)S(=O)(=O)c1ccc(C(=O)NCCN=C2NS(=O)(=O)c3ccccc32)cc1	-8.45%	–
CCOc1ccc(-c2ccc(/C=C3/C(=N)N4C(C)=CSC4=NC3=O)o2)c([N+](=O)[O-])c1	–	7.94 µM (active)
O=C(/C=C/c1ccc(O)c(O)c1)c1ccc(S(=O)(=O)N2CCCCCC2)cc1	–	3.98 µM (active)
